Tau ThT inhib = inhibitors of human tau fibril formation, thioflavin T binding | recombinant tau K18 P301L, heparin-induced fibrillization, ThT fluorescence | Potency, µM (top dose mostly 57.4 µM), without a hit: top-dose activity, negative = inhibition, usual class: inhibitors | hit rate 2.1% among 270,000 | AID 1460; also: nearly all actives have a fitted effect of over 55% in size
Target sequence (P10636 561-689 P618L limits assumed): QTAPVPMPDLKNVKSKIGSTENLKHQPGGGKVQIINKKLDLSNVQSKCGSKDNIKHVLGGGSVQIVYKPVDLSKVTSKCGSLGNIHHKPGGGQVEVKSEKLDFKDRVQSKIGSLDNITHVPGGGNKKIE
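Tau K18 P301L fragment (15 uM unlabeled plus 0.24 uM Alexa 594-labeled) in 100 mM sodium acetate pH 7 with compound, fibrillization induced by 20 uM heparin for 6 hr at 37 C. Thioflavin T (30 uM) added, fluorescence read after 1 hr (ex 450, em 510 nm).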
Gal4-VP16 FLuc = counter-screen for ROR gamma inhibitors: Gal4-VP16 reporter; Drosophila S2 Gal4-VP16 UAS-luciferase, luminescence, 20 h; Potency, µM (top dose mostly 53.6 µM), inactives show top-dose activity, negative = inhibition, actives largely listed as inhibitors; hit rate 3.5% among 310,000; AID 2546;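 also: Gal4-VP16 expression switched on by copper sulfate through the metallothionein promoter; nearly all actives have a fitted effect of over 50% in size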
Tau FP inhib = blocks human tau fibril formation measured by polarization | P10636 | K18 P301L tau heparin fibrillization, Alexa594 FP, 6 h | Potency, µM (series often up to 57.7 µM), for the others: top-dose activity, negative = inhibition, most hits filed as inhibitors | hit rate 0.39% among 280,000 | AID 1468; also: nearly all actives have a fitted effect of over 55% in size
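Recombinant K18 P301L […], labeled with Alexa 594 at 0.24 uM over 15 uM unlabeled; heparin inducer 20 uM final; 37 C, 6 hr; FP endpoint.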
Tau fluor cs = counter-screen for tau fibril formation inhibitors | tau K18 P301L (four-repeat tau fragment) Alexa594 fluorescence, heparin fibrillization | Potency, µM (top dose mostly 57.7 µM), without a hit: top-dose activity change, negative = decrease | hit rate 0.93% among 280,000 | AID 1463; also: nearly all actives have a fitted effect of over 55% in size
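Human K18 P301L tau (15 uM unlabeled plus 0.24 uM Alexa 594-labeled, final) in 100 mM sodium acetate pH 7 was mixed with compound and 20 uM heparin and incubated 6 hr at 37 C.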
RORg inh = blocks mouse ROR gamma transcriptional activity. Drosophila S2 Gal4-RORgamma UAS-luciferase reporter, 20 h. Potency, µM (doses to about 53.6 µM), without a hit: top-dose activity change, negative = inhibition, usual class: inhibitors. hit rate 5.4% among 310,000. AID 2551; also: nearly all actives have a fitted effect of over 60% in size
Target sequence (P51450 whole entry, looked up, the tested form may be a part): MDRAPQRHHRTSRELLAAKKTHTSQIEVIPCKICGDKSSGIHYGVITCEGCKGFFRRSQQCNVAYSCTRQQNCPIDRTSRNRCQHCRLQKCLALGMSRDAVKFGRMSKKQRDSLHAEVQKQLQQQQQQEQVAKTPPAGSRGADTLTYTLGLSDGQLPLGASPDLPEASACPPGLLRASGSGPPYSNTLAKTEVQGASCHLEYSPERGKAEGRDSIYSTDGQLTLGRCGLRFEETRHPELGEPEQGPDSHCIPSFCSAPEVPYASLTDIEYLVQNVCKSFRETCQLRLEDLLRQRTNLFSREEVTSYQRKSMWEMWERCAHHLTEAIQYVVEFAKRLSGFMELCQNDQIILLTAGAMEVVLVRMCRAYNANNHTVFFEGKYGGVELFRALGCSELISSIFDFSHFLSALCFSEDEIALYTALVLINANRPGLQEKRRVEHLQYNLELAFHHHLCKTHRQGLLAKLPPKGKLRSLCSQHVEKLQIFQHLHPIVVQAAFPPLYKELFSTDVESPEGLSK
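ROR gamma transcriptional activity was tracked as Gal4-UAS luciferase output in stably transfected Drosophila Schneider cells, with compound added 1 hr before 700 uM copper sulfate induction and a 20 hr ambient-temperature incubation.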
Numbers without * were called inactive; ? = inconclusive; . = not tested or not shown; [ ] = another dose, or the depositor's remark. Only some compounds are listed: those with a hit (about 7.3% of all), similar ones and a draw of the others. Calls follow the shape of the dose curve; as a rule, active = well fitted curve in the direction sought with a large enough effect; inconclusive = small, poorly fitted or top-dose-only effect, or another doubt; inactive = no such curve, though single readings can be large; an effect the other way counts as inactive or inconclusive. % is scaled to controls: 0 for no effect and ±100 for the full control effect; potency is read from the fitted curve at half-maximal effect.

SMILES	Tau ThT inhib	Gal4-VP16 FLuc	Tau FP inhib	Tau fluor cs	RORg inh
CC(=O)Nc1ccc(S(=O)(=O)NNC(=S)NCc2ccco2)cc1	.	-28%	.	.	11µM*
Cc1ccc(NC(=O)c2nc(S(C)(=O)=O)ncc2N(Cc2ccco2)Cc2ccco2)cc1	-7%	.	-8%	-19%	.
COC(=O)C1=C(C(=O)OC)SC(=C2C(=S)C(C)(C)N(C(=O)CC(C)C)c3ccccc32)S1	1.1µM*	-15%	?	?	26%
C/C(=N\N=C1\NC(=O)C(Cc2ccccc2)S1)c1ccccc1 (centres undefined)	?	-24%	9%	-27%	10µM*
COc1ccc(-c2cn3cc(C)ccc3n2)cc1F	?	4µM*	-13%	-10%	2µM*
O=C(CSc1nc2ncccc2[nH]1)Nc1cc(F)ccc1F	-1%	.	-5%	-14%	.
COc1ccccc1N1CCN(S(=O)(=O)CCNC(=O)C23CC4CC(CC(C4)C2)C3)CC1	.	-22%	.	.	14%
CCOCCCNC(=S)NCCc1ccccc1	6%	13µM*	3%	11%	11µM*
CCOc1ccc(N(CC(=O)Nc2ccccc2Cl)S(C)(=O)=O)cc1	.	7%	.	.	3%
Cc1c(C(=O)OC2CCCC2)[nH]c2c1C(=O)CC(c1ccc(C(C)(C)C)cc1)C2 (centres undefined)	-6%	.	1%	-3%	.
O=C(NC1CCCCCCC1)c1cc(COc2ccc3ncccc3c2)on1	?	4µM*	-2%	-11%	?
N#Cc1ccc(-c2cccnc2)nc1SCC(=O)c1ccccc1	4.5µM*	?	-3%	?	?
O=C(N/N=C/c1c(O)n(-c2ccccc2Cl)c(=O)c2ccccc12)c1cccnc1	-15%	-7%	9%	-9%	13µM*
O=C(Cc1ccccc1)NNC(=O)c1ccccc1C(=O)O	-1%	5%	-3%	0%	3.2µM*
O=C1CC(SCc2nc3ccccc3[nH]2)C(=O)N1c1ccc(F)c(Cl)c1 (centres undefined)	?	-25%	-6%	-19%	?
O=C(/C=C/Nc1cccc([N+](=O)[O-])c1)c1cccs1	4.5µM*	?	3%	?	?
Cc1cccc(NC(=O)Cc2ccc(-c3ccccc3)cc2)n1	.	-10%	.	.	38%
C[C@@H](c1ccccc1)N1C(=O)[C@H]2[C@H]3[C@H](O)[C@H](O)C/C(=N/OCc4ccccc4)[C@H]3CC[C@@H]2C1=O	-2%[11.5 µM]	0%[10 µM]	-11%[11.6 µM]	-11%[11.6 µM]	1%[10 µM]
COC(=O)N/N=C/c1cc(N=Nc2ccccc2Cl)ccc1O	1.6µM*	16µM*	-2%	?	4µM*
Cc1occc1C(=O)N/N=C/c1ccc(Br)s1	?	10µM*	-6%	-16%	6.3µM*
C/C(CC(=O)Nc1cccc(Br)c1)=N\NC(=O)c1ccc(O)cc1O	.	?	.	.	0.89µM*
CCNc1nc(NCC)nc(N/N=C/c2ccc(Br)cc2)n1	-16%	-16%	0%	-11%	18µM*
CCOC(=O)N1CCN(C(=O)c2cc(COc3ccc4ncccc4c3)on2)CC1	?	7.1µM*	-5%	-11%	?
Cc1cccc(N=N/C(=C\O)C(=O)c2ccc(Br)cc2)c1	22µM*	?	0%	-22%	-24%
CC(=O)c1ccc(N2C(=O)Nc3ccccc3S2(=O)=O)cc1	-4%	.	-2%	-4%	.
SMILES	Tau ThT inhib	Gal4-VP16 FLuc	Tau FP inhib	Tau fluor cs	RORg inh
COc1cc(-c2nnc(-c3cc(OC)c(OC)c(OC)c3)o2)cc(OC)c1OC	1%	4%	-3%	0%	25%
COc1cc(/C=C2/CC/C(=C/c3ccc(O)c(OC)c3)C2=O)ccc1O	0.89µM*	?	?	-22%	-41%
O=C(CC1S/C(=N/N=C/c2ccco2)NC1=O)Nc1cccc(Cl)c1Cl (centres undefined)	-4%	?	1%	-2%	20µM*
Cc1ccc2nc(SCc3nc(-c4ccc(Cl)cc4)no3)[nH]c2c1	?	.	18µM*	10µM*[quencher]	.
CC1(C)CC(NC(=O)c2cc(Cl)ccc2Cl)CC(C)(C)N1	.	-8%	.	.	-1%
N#C/C(=C\c1cccc([N+](=O)[O-])c1)c1nnc2n1CCCCC2	-7%	-12%	-7%	-1%	?
O=c1[nH]c2ccc(NCc3ccccc3F)cc2[nH]1	?	.	-7%	-24%	.
O=C(NC(=S)N1CCCc2ccccc21)c1ccc([N+](=O)[O-])cc1	?	6.3µM*	6%	-30%	?
Cc1ccc(C)c(N2CCN(C(=O)c3cc4cc5ccc(C)cc5nc4o3)CC2)c1	?	.	-4%	-11%	.
Cc1cc(OCC(=O)NCCCN2CCCC2=O)c2c(C)c(C)c(=O)oc2c1	.	-10%	.	.	0%
COc1cccc(C(=O)CC2(O)C(=O)Nc3ccc(Cl)cc32)c1 (centres undefined)	-18%	.	-11%	-25%	.
O=C(c1ccc2c(=O)n(Cc3ccc(Cl)cc3)c(=S)[nH]c2c1)N1CCCC1	.	?	.	.	5µM*
O=C(N/N=C/c1ccc(OCc2ccccc2)cc1)c1ccncc1	?	-17%	-13%	-19%	13µM*
O=C(CNC(=O)c1ccc(Br)cc1)c1ccc(Br)cc1	.	0%	.	.	40%
O=C(O)C1CCCN1 (centres undefined)	.	5%	.	.	7%
COc1ccc(Cc2nnc(N/N=C/c3ccc(Br)cc3)[nH]c2=O)cc1OC	-9%	-8%	-11%	-14%	13%
O=C(NCc1cccnc1)NC1(C(F)(F)F)Oc2ccc(Cl)cc2O1 (centres undefined)	-4%	?	-11%	-12%	11µM*
Cc1nc(SCc2cc(=O)c3cccc(F)c3[nH]2)n[nH]1	0%	.	0%	0%	.
COc1ccc(-c2cn3nc(SCC(=O)Nc4cc(C)cc(C)c4)ccc3n2)cc1	-17%	.	-6%	-16%	.
COCC(=O)N1CCC[C@@]2(CCN(C(=O)Nc3cccc(F)c3)C2)C1	.	4%	.	.	-8%
Brc1cc2c(cc1/C=N/Nc1nc3ccccc3s1)OCO2	?	?	5%	?	4.5µM*
O=C(c1cccc(Cl)c1)N(Cc1cccc(F)c1)C1CCS(=O)(=O)C1 (centres undefined)	4%	.	-6%	-4%	.
O=C(Cc1ccc(Br)cc1)Nc1nc2ccccc2[nH]1	-14%	-28%	7%	-19%	?
O=C(NC(=S)NCCC1=CCCCC1)c1cncc(Br)c1	-17%	8.9µM*	10%	-4%	4.5µM*
Cc1nn(CC#N)c(=O)n1-c1ccccc1F	-4%	4%	-4%	-9%	10µM*
